# Experimental data published in PubChem BioAssay (Tox21).
# Several values for one entry are separate records, joined by “and”; a condition that tells them apart may be missing. Identical values can stand only once. Inconclusive results are not listed. Entries that show only a call come without a potency. A structure can be active in one record and inactive in another. Activity calls are given as the source filed them. Unless noted, calls follow the shape of the dose curve; as a rule, active = well fitted curve in the direction sought with a large enough effect in the repeat runs; inconclusive = weak or mixed curves; inactive = no such curve, though single readings can be large; an effect the other way counts as inactive or inconclusive.
# Columns and labels:
# [1] = qHTS assay to identify small molecule agonists of the RXR signaling pathway - cell viability counter screen (AID 1159529); also: nearly all actives have a fitted effect of over 50% in size; also: potency is read from the fitted curve at half-maximal effect
# How it was run: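 Steps: seed RXR-alpha-UAS-bla HEK 293T cells in assay medium containing 2% charcoal-stripped FBS; incubate 5 hr; add compounds in DMSO; incubate 16 hr at 37 C; after the bla read, add CellTiter-Glo and read luminescence at 30 min.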
# [2] = qHTS assay to identify small molecule antagonists of the retinoid acid receptor (RAR) signaling pathway - cell viability counter screen (AID 1159551); also: nearly all actives have a fitted effect of over 35% in size; also: potency is read from the fitted curve at half-maximal effect
# How it was run: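 C3RL4 RARE-luciferase line; cpds + retinol 1 uM final, 6 h, 37 C/5% CO2; CellTiter-Glo ATP luminescence, 30 min RT.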
# [3] = qHTS assay to identify small molecule antagonists of the estrogen related receptor (ERR) signaling pathway from Tox21 library - cell viability counter screen (AID 1224834); also: nearly all actives have a fitted effect of over 30% in size; also: potency is read from the fitted curve at half-maximal effect
# How it was run: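 Multiplexed viability counter screen in ERR cells: 17.5 h compound exposure at 37 C, CellTiter-Fluor added, 30 min at 37 C/5% CO2, fluorescence read.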
# [4] = qHTS assay to identify small molecule antagonists of the retinoic acid receptor (RAR) signaling pathway (AID 1159552; also: nearly all actives have a fitted effect of over 50% in size; also: potency is read from the fitted curve at half-maximal effect)
# How it was run: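 Retinol at 1 uM final stimulated RARE-luciferase expression in C3RL4 cells exposed to test compounds for 6 hr at 37 C. Reduced luminescence, read 30 min after detection reagent, indicated pathway antagonism.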
# [5] = qHTS assay to identify small molecule agonists of the retinoic acid receptor (RAR) signaling pathway (AID 1159553); also: potency is read from the fitted curve at half-maximal effect
# How it was run: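 RARE-luc C3RL4 cells; overnight attachment 37 C/5% CO2; compound (DMSO) 6 hr; luciferase reagent, 30 min RT; luminescence read-out.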
# [6] = qHTS assay to identify small molecule antagonists of the estrogen related receptor (ERR) signaling pathway (AID 1224819; also: nearly all actives have a fitted effect of over 50% in size; also: potency is read from the fitted curve at half-maximal effect)
# How it was run: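 Luminescence readout (One-Glo, 30 min, RT) of ERR cell line after 18 h compound exposure at 37 C; cells seeded 2,000/well, pre-incubated 6 h, compounds pinned from DMSO stocks.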
# [7] = qHTS assay to identify small molecule agonists of the estrogen related receptor (ERR) signaling pathway (AID 1224820)
# How it was run: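 After 6 h plating (2,000 cells/well) and 18 h compound treatment at 37 C, ERR cells were lysed with One-Glo and luminescence read after 30 min at room temperature.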
# [8] = test system: estrogen-related receptor alpha (ERRalpha) with PGC-1alpha coactivator, human; test: qHTS assay to identify small molecule antagonists of the estrogen related receptor signaling pathway with the pleiotropic PPARgamma coactivator (PGC) (AID 1224821; calls by dose curve; also: nearly all actives have a fitted effect of over 50% in size; also: potency is read from the fitted curve at half-maximal effect)
# How it was run: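 Luminescence from One-Glo luciferase reagent (30 min, room temperature) measured after 18 h compound treatment at 37 °C. Cells carry the PGC/ERR reporter and were seeded 6 h prior to dosing.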
# [9] = qHTS assay to identify small molecule antagonists of the estrogen related receptor signaling pathway with the pleiotropic PPARgamma coactivator (PGC) cell viability counter screen (AID 1224822; also: potency is read from the fitted curve at half-maximal effect)
# How it was run: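 Fluorescence read-out of CellTiter-Fluor after 30 min at 37 C; PGC/ERR cells, 2,000 per well, had been exposed to DMSO-dissolved compounds for 17.5 h following a 6 h pre-incubation.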
# [10] = qHTS assay to identify small molecule agonists of the estrogen related receptor signaling pathway with the pleiotropic PPARgamma coactivator (PGC) (AID 1224823)
# How it was run: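 Luminescence from One-Glo reagent (30 min, room temperature) was read after 18 h compound treatment at 37 C of PGC/ERR cells plated 6 h beforehand; compounds delivered in DMSO by pin tool.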
smiles,measurement,setting,value
OCCN1CCNCC1,Potency,[1],inactive
same,Potency,[2],inactive
same,Potency,[3],inactive
Nc1nc(=S)c2[nH]cnc2[nH]1,Potency,[2],inactive
same,Potency,[4],inactive and 24.3 µM (active)
same,Potency,[5],inactive
O=C(Oc1ccccc1)c1ccccc1O,Potency,[2],inactive
same,Potency,[4],inactive
same,Potency,[5],inactive
Cc1cc(OCCOCC[N+](C)(C)Cc2ccccc2)ccc1C(C)(C)CC(C)(C)C,Potency,[2],60.8 µM (active) and 29.8 µM (active)
same,Potency,[4],48.3 µM (active) and 29.8 µM (active)
CCOC(=O)C(C)C(C)=O (centres undefined),Potency,[2],inactive
same,Potency,[4],inactive
same,Potency,[5],inactive
O=S(=O)(O)c1ccc2nc(-c3ccccc3)[nH]c2c1,Potency,[1],inactive
same,Potency,[4],inactive
same,Potency,[5],inactive
c1ccc2c(c1)-c1cccc3c1c-2cc1ccccc13,Potency,[2],inactive
same,Potency,[4],inactive
CC(=O)O[C@]1(C(C)=O)CC[C@H]2[C@@H]3C[C@H](C)C4=CC(=O)CC[C@]4(C)[C@H]3CC[C@@]21C,Potency,[1],inactive
same,Potency,[2],inactive
same,Potency,[3],61.1 µM (active)
CC(=O)CC(C)=O,Potency,[1],inactive
same,Potency,[2],inactive
same,Potency,[5],inactive
CC(C)(C)NC(=O)[C@@H]1CN(Cc2cccnc2)CCN1C[C@@H](O)C[C@@H](Cc1ccccc1)C(=O)N[C@H]1c2ccccc2C[C@H]1O,Potency,[1],inactive
same,Potency,[2],inactive
same,Potency,[3],inactive
BrC1CCC(Br)C(Br)CCC(Br)C(Br)CCC1Br (centres undefined),Potency,[1],15.4 µM (active) and 18.5 µM (active)
same,Potency,[2],inactive
same,Potency,[3],48.4 µM (active)
CC(C)(C)c1cc(C(C)(C)C)c(O)c(C(C)(C)C)c1,Potency,[1],inactive
same,Potency,[2],inactive
same,Potency,[3],inactive
CN(C)c1ccc2nc3ccc(=[N+](C)C)cc-3sc2c1,Potency,[1],inactive
same,Potency,[2],13.1 µM (active) and 30.6 µM (active) and 23.7 µM (active)
same,Potency,[5],2.94 µM (active) and 1.37 µM (active) and 1.68 µM (active)
same,Potency,[3],4.16 µM (active) and 6.11 µM (active) and 5.96 µM (active)
CCN(CC)C(=S)SSC(=S)N(CC)CC,Potency,[1],199 nM (active) and 213 nM (active)
same,Potency,[2],inactive
same,Potency,[6],10.9 µM (active) and 16.2 µM (active)
same,outcome,[7],inactive
same,Potency,[8],386 nM (active) and 1.39 µM (active)
same,Potency,[9],386 nM (active) and 220 nM (active)
same,outcome,[10],inactive
same,Potency,[3],243 nM (active) and 88.4 nM (active) and 335 nM (active)
CC(C)CCOCc1ccccc1,Potency,[2],inactive
same,Potency,[4],inactive
same,Potency,[5],inactive
COc1ccc(Cc2cnc(N)nc2N)cc1OC,Potency,[2],inactive
same,Potency,[4],inactive
same,Potency,[5],inactive
CCCCCCCCCCCCCC[P+](CCCC)(CCCC)CCCC,Potency,[1],6.13 µM (active) and 11 µM (active)
same,Potency,[2],43 µM (active) and 43.3 µM (active)
same,Potency,[4],9.63 µM (active) and 9.69 µM (active)
same,Potency,[3],21.6 µM (active) and 27.3 µM (active)
NC(=Nc1ccccc1)Nc1ccccc1,Potency,[1],inactive
same,Potency,[2],inactive
same,Potency,[6],inactive
same,Potency,[8],inactive
same,Potency,[9],inactive
CC[C@]1(O)C[C@@H]2CN(CCc3c([nH]c4ccccc34)[C@@](C(=O)OC)(c3cc4c(cc3OC)N(C)[C@H]3[C@@](O)(C(=O)OC)[C@H](OC(C)=O)[C@]5(CC)C=CCN6CC[C@]43[C@@H]65)C2)C1,Potency,[2],inactive
same,Potency,[3],0.841 µM (active)
NC12CC3CC(CC(C3)C1)C2,Potency,[2],inactive
same,Potency,[4],inactive
same,Potency,[5],inactive
same,Potency,[9],inactive
same,Potency,[3],inactive
CC(C)(C)c1ccc(O)c(C(C)(C)C)c1,Potency,[2],54.3 µM (active) and 54.5 µM (active)
same,Potency,[5],inactive
same,Potency,[3],48.4 µM (active) and 61.1 µM (active)
O=c1n(CC2CO2)c(=O)n(CC2CO2)c(=O)n1CC1CO1 (centres undefined),Potency,[2],inactive
same,Potency,[4],inactive
same,Potency,[5],inactive
same,Potency,[3],60.8 µM (active)
NCCO,Potency,[2],inactive
same,Potency,[4],inactive
same,Potency,[5],inactive
same,Potency,[9],inactive
CC(C)CCOC(=O)c1ccc(N(C)C)cc1,Potency,[2],inactive
same,Potency,[4],inactive
same,Potency,[5],2.11 µM (active)
same,Potency,[3],inactive
NC(N)=Nc1nc(CSCC/C(N)=N/S(N)(=O)=O)cs1,Potency,[2],inactive
same,Potency,[4],inactive
same,Potency,[5],inactive
same,Potency,[6],inactive
same,outcome,[7],inactive
same,Potency,[8],inactive
same,Potency,[9],inactive
same,outcome,[10],inactive
same,Potency,[3],inactive
O=C(Cl)c1cccc(C(=O)Cl)c1,Potency,[2],inactive
same,Potency,[3],inactive
